USP28 inh = inhibitors of human USP28 deubiquitinase | Q96RU2 | purified USP28, Ub-rhodamine cleavage fluorescence, 30 min | inhibition, % at 25 µM | 47,000 tested, 3% active | AID 1645857
OTUD3 block = blocks human OTUD3 ubiquitin-rhodamine cleavage; inhibition, % at 25 µM; Q5T2D3; purified OTUD3, Ub-rhodamine fluorescence, 2 h; 47,000 tested, 0.7% active
USP17 inh = human USP17-like deubiquitinase inhibition; A8MUK1; purified USP17, Ub-rhodamine cleavage fluorescence, 3 h; inhibition, % at 50 µM; 47,000 tested, 6.5% active; AID 1645855
USP30 inh = human USP30 deubiquitinase inhibition. Q70CQ3. purified USP30, Ub-rhodamine cleavage fluorescence. inhibition, % at 25 µM. 47,000 tested, 5.3% active. AID 1645860
USP8 block = blocks human USP8 ubiquitin-rhodamine cleavage; P40818; purified USP8, Ub-rhodamine cleavage fluorescence, 30 min; inhibition, % at 20 µM; 47,000 tested, 4.2% active
The depositor's hits bear a star; nt = not tested or not shown. A selection: hits, their analogues and other compounds. The true share with any hit is near 13%. No stated cut-off is given here; in the data, active means inhibition above about 30%; inactive means the rest.

SMILES	USP28 inh	OTUD3 block	USP17 inh	USP30 inh	USP8 block
CCC12CN3CC(C)(CN(C1)C3c1ccc(OCc3ccccc3)cc1)C2=O (configuration not stated)	17	13	23	18	18
O=C(/C=C/c1ccccc1)Nc1c2c(nc3c1CCC3)CCCC2	11	9	21	40*	11
O=C(c1cc(F)cc(F)c1)N1CCCC(c2[nH]nc3nccnc23)C1 (configuration not stated)	2	-1	-7	1	-35
O=C(CCc1nnc2n(Cc3ccccc3Cl)c(=O)c3ccccc3n12)N1CCN(c2ccccn2)CC1	6	10	8	22	2
c1ccc(-c2cn(-c3ccccc3)c3ncnc(NC4CC4)c23)cc1	35*	-14	-7	4	-7
COc1ccc(C(C(=O)NC2CCCCC2)N(C(=O)CCCC(=O)Nc2ccccn2)c2ccccc2C)cc1 (configuration not stated)	6	-6	56*	11	-1
CCc1cc(=O)n(CC(=O)NCc2ccc(F)cc2)c(N2CCOCC2)n1	6	12	22	31*	1
O=C(COc1ccc(Cl)cc1)Nc1noc(-c2cccs2)n1	31*	0	48*	44*	85*
O=C(NC1CC1)c1nc(-c2cn(-c3ccc(F)cc3)nn2)no1	-2	-6	2	-4	3
CN1CCN(c2ncc(NC(=O)Nc3ccc4c(c3)OCO4)cn2)CC1	15	0	1	-6	-33
Cc1cccc(OCCCn2c(CN(C)C(=O)c3ccco3)nc3ccccc32)c1	-10	-7	-14	-2	-8
O=C(COc1cccc(-n2cnnn2)c1)Nc1ccc2c(c1)OCCO2	50*	3	5	14	11
CC(C)C12CN3CC(C(C)C)(CN(C1)C3[C@@H](O)[C@H](O)[C@H](O)[C@@H](O)CO)C2=O (some centres not stated)	11	22	7	30*	6
Cc1nc(-c2cccs2)cc(-c2cccc(Cl)c2)c1C#N	15	14	18	37*	27
O=C(C1CCCN(S(=O)(=O)c2cccnc2)C1)N1CCN(Cc2ccccc2)CC1 (configuration not stated)	-11	-9	-5	-7	-4
Cc1ccc(N2CCCn3c2nc2c3c(=O)n(Cc3cccc4ccccc34)c(=O)n2C)cc1C	0	6	-5	1	-27
Cc1cc(C(=O)CSc2nc3ccccc3[nH]2)c(C)n1Cc1ccco1	25	3	50*	-50	57*
c1ccc(CSc2ccc3nnc(-c4ccccn4)n3n2)nc1	-2	3	-17	8	-1
O=c1c2[nH]c3ccc(Cl)cc3c2ncn1CCCN1CCOCC1	-10	-9	-5	-21	-1
CN1C(=O)COc2cc(-c3noc(C(=O)NCc4ccccn4)n3)ccc21	-4	-1	-2	-14	-27
Cc1ccccc1-c1cc(C(=O)Nc2ccc(Br)c(Br)c2)c2ccccc2n1	-2	-6	-9	-25	-19
Cc1noc(-c2csc(C(=O)NCc3ccc(F)cc3)n2)n1	3	-12	0	20	-3
CC(C)C(=O)N1CCC(Nc2ncnc3ccccc23)CC1	0	3	3	12	-3
Cc1c(C(C)OC(=O)c2ccc(F)cc2)sc2ncnn12 (configuration not stated)	29	18	17	32*	8
Cc1c(OCc2ccccc2F)ccc2c1OC(C)(C)CC2=O	12	6	31*	28	19
SMILES	USP28 inh	OTUD3 block	USP17 inh	USP30 inh	USP8 block
CC(=O)C1=C(O)[C@]2(O)C(=O)c3c(c(C)c4ccc(C)c(O)c4c3O)C[C@H]2[C@@H](N)C1=O	61*	67*	60*	-37	-42
Cc1ccc(NCc2cc(=O)n3c(C)csc3n2)c(C)c1	-5	-3	-10	-3	0
Cc1ccc(C)c(Nc2nc3c(S(=O)(=O)c4ccccc4)nnn3c3ccccc23)c1	10	10	19	18	39*
N#Cc1ccc(-c2cnc3sc(NC4CCCCC4)nn23)cc1	-3	-3	3	5	7
O=C(Nc1ccnn1Cc1cccnc1)c1cccnc1Oc1ccccc1	-20	-17	11	-73	-16
O=C(CCc1nnc2n(Cc3ccccc3)c(=O)c3ccccc3n12)NCc1cccnc1	9	4	18	38*	1
c1ccc(CSc2ccc3nnc(-c4ccccn4)n3n2)cc1	34*	11	20	36*	-8
Cc1ccc(Cl)cc1NC(=O)c1ccn(COc2ccccc2F)n1	35*	5	0	0	-10
O=C(COC(=O)c1n[nH]c2ccccc12)Nc1ccc(N2CCCCC2)cc1	25	-7	59*	38*	5
CC(=O)N1CCOc2cc(S(=O)(=O)N3CCCC3c3cc(C)no3)ccc21 (configuration not stated)	52*	19	7	20	2
COc1ccc(Cc2nc(-c3ccc4nncn4c3)no2)c(Cl)c1	41*	1	0	5	7
O=c1c2ccccc2c(-c2nc(-c3cccnc3)no2)cn1-c1ccc(Cl)cc1	6	8	4	38*	7
COc1ccccc1NC(=O)CSc1nc2ccccc2n1S(=O)(=O)c1cc([N+](=O)[O-])ccc1C	4	-2	-50	-44	-116
COc1ccccc1CNC(=O)CCCn1c(=O)c2ccccc2n(CC(=O)N2CCN(c3ccccc3)CC2)c1=O	-6	2	57*	-2	1
CCC(C)Oc1cccc(C(=O)Nc2ccc(CN3CCOCC3)cc2)c1 (configuration not stated)	80*	-3	-8	0	7
Cc1ccc2c(c1)c(=O)c(C(=O)c1ccccc1)cn2CC(=O)Nc1ccc2c(c1)OCO2	-5	0	5	3	71*
Cc1cc(C)c2c(c1)[C@]1(C(=O)N2)[C@@H]2C(=O)N(Cc3ccccc3)C(=O)[C@@H]2[C@@H]2CCCN21	-4	-5	-19	-40	-22
O=C(O)CC1(CC(=O)NCc2ccc(C(F)(F)F)cc2)CCCCC1	12	10	16	32*	21
Cc1cc(C(=O)COC(=O)c2ccc(C(C)(C)C)cc2)c(C)n1Cc1ccc2c(c1)OCO2	7	14	5	0	34*
COc1ccc(NC(=O)c2cccnc2Nc2ccc(Cl)cc2)cc1	2	22	-1	17	-40
Cc1ccc(CNC(=O)C2c3ccccc3CCN2C(=O)C2CC2)cc1 (configuration not stated)	-43	-32	-63	-171	-25
Cc1cc(=O)n2c3c(c4c(cc13)c(CO)cc(=O)n4C)OC2	23	6	85*	7	40*
O=C(Nc1nc2c(ccc3ccccc32)s1)C1CCCC1	29	10	14	34*	26
COc1ccc(N2CCN(c3ccc(Cl)cc3[N+](=O)[O-])CC2)cc1	-8	-2	13	-23	33*

Screens as filed in PubChem BioAssay.
